# In paper PMC5540273 (PLoS ONE, 2017):
# Legend:
# Conditions in all cases: concentration: 1 μM, replicates: in singlicate; n = 1
# SRPK1 = tested on: SRPK1
# SRPK2 = tested on: SRPK2
# SRPK3 = tested on: SRPK3
# STK16 = tested on: STK16
# STK33 = tested on: STK33
# STK35 = tested on: STK35
# STK36 = tested on: STK36
# STK39 = tested on: STK39
# SYK = tested on: SYK
# SgK110 = tested on: SgK110
# 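Also: KINOMEscan kinase panel screen.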
SMILES,%Inh (SRPK1),%Inh (SRPK2),%Inh (SRPK3),%Inh (STK16),%Inh (STK33),%Inh (STK35),%Inh (STK36),%Inh (STK39),%Inh (SYK),%Inh (SgK110)
Cc1ccccc1COc1cc(-n2cnc3cc(Cl)ccc32)sc1C(N)=O [GW813349],10%,34%,10%,0%,30%,0%,30%,0%,9%,0%
CCS(=O)(=O)c1ccc(OC)c(Nc2ncc(-c3ccc(F)cc3)o2)c1.Cl [GW591947],30%,0%,0%,1%,12%,0%,0%,11%,48%,0%
O=C(NCc1cccs1)c1cc(C(=O)c2c(Cl)cccc2Cl)c[nH]1 [GW823670],0%,0%,0%,0%,0%,0%,10%,0%,6%,14%
CCC(=O)c1c(-c2ccccc2)c2cc(Cl)ccc2c(=O)n1Cc1cc(S(C)(=O)=O)n(CC(N)=O)n1,0%,0%,0%,16%,17%,0%,0%,0%,9%,0%
CN(C)c1cc(-c2ccc3c(N)n[nH]c3c2)nc(N)n1 [GSK2219329],0%,0%,0%,0%,0%,0%,0%,0%,17%,0%
O=C(Nc1ccc2c(c1)OCO2)NC1CCN(c2ccnc(NCc3ccc(F)cc3)n2)CC1 [GSK1379859],28%,0%,0%,7%,0%,0%,0%,0%,16%,0%
Nc1ncnc2c1ncn2-c1cccc2ccccc12 [SKF-97184],0%,32%,12%,9%,0%,0%,6%,25%,0%,31%
OCCCNc1nccc(-c2c(-c3cccc(C(F)(F)F)c3)nn3cc(C(F)(F)F)ccc23)n1 [GW630813],7%,2%,0%,8%,0%,0%,55%,0%,0%,0%
Cc1nnc(-c2ccc3ncn(-c4ccc(S(C)=O)cc4)c3c2)o1 (stereo not shown),0%,0%,0%,29%,0%,0%,22%,0%,0%,2%
Cc1nnc(-c2ccc(C)c(-c3ccc(C(=O)O)cc3)c2)o1 [GW608005],35%,0%,7%,0%,0%,0%,0%,1%,0%,0%
COc1cccc(C2=C(Nc3cccc(C(=O)O)c3)C(=O)NC2=O)c1 [SB-390770],8%,24%,11%,8%,2%,12%,4%,0%,30%,3%
CCc1ccc(-c2ccc3c(c2)-c2nn(C)cc2S(=O)(=O)N3C)cc1,0%,0%,0%,0%,2%,0%,0%,0%,27%,12%
Nc1n[nH]c2nnc(-c3ccccc3)c(-c3ccccc3)c12 [GW554060],0%,0%,9%,25%,0%,0%,0%,35%,0%,0%
COC(=O)c1c(-c2ccccc2)c2cc(C)ccc2c(=O)n1Cc1ccccc1,0%,0%,0%,19%,0%,0%,1%,0%,0%,12%
CCc1nc(-c2cccc(C)c2)c(-c2ccncc2)s1,0%,0%,15%,23%,0%,0%,15%,0%,23%,0%
CCn1c(-c2ccoc2)nc2cnccc21 [SB-733887],41%,18%,0%,1%,0%,0%,0%,0%,26%,0%
COc1cc2ncn(-c3cc(OCCCc4ccccc4)c(C(N)=O)s3)c2cc1OC [GSK205189],27%,0%,7%,13%,0%,15%,0%,0%,21%,0%

SMILES,%Inh (SRPK1),%Inh (SRPK2),%Inh (SRPK3),%Inh (STK16),%Inh (STK33),%Inh (STK35),%Inh (STK36),%Inh (STK39),%Inh (SYK),%Inh (SgK110)
COc1ccc(-c2cc3c(C)nc(N)nc3n([C@H]3CC[C@H](OCCO)CC3)c2=O)cn1,0%,0%,0%,0%,0%,8%,0%,0%,1%,25%
Nc1nccc2scc(-c3ccc4c(c3)CCN4C(=O)Cc3ccccc3)c12 [GSK2576924],28%,0%,0%,4%,0%,0%,0%,11%,16%,0%
COc1cc(OC)cc(-c2cc3cnc(N)nc3nc2NC(=O)NC(C)(C)C)c1,47%,0%,0%,0%,0%,0%,0%,0%,0%,0%
COc1cccc(-n2cnc3c(N)ncnc32)c1 [SKF-97416],2%,6%,0%,16%,12%,0%,0%,29%,4%,0%
CCS(=O)c1ccc(-c2coc3ccc(-c4nnc(C)o4)cc23)cc1 (stereo not shown),0%,0%,5%,22%,0%,0%,2%,28%,13%,5%
Cn1c(=O)c(F)c(Nc2ccc(I)cc2F)c2c(=O)n(OC[C@H](O)CO)cnc21,15%,13%,7%,14%,0%,0%,9%,32%,20%,0%
O=C(NCCNc1ccnc(Nc2ccc(F)cc2)n1)Nc1ccc2c(c1)OCO2 [GSK1379882],17%,24%,0%,23%,0%,0%,0%,12%,0%,0%
CCCC(=O)Nc1n[nH]c2ncc(-c3cccc4ccccc34)cc12 [SB-642057],16%,0%,0%,24%,0%,4%,0%,6%,0%,0%
O=C(Nc1n[nH]c2nc(-c3ccccc3)c(Br)cc12)C1CC1 [SB-708998],36%,0%,17%,0%,14%,0%,38%,4%,13%,13%
COc1cc(Nc2nccc(N3CCC(NC(=O)C4COc5ccccc5O4)C3)n2)cc(OC)c1OC (stereo not shown) [GSK1379761],65%,70%,0%,70%,4%,13%,40%,0%,44%,0%
Cc1nc(N(C)[C@H]2CN(C(=O)CC#N)CC[C@H]2C)c2cc[nH]c2n1,26%,0%,1%,0%,0%,0%,0%,0%,0%,0%
COc1ccc(-c2cc3c(C)nc(N)nc3n([C@H]3CC[C@H](O)CC3)c2=O)cn1,21%,0%,0%,0%,0%,0%,0%,0%,0%,0%
O=C(Nc1n[nH]c2nc(-c3ccccc3)c(Cl)cc12)C1CC1 [SB-734909],0%,27%,15%,1%,0%,32%,6%,0%,0%,23%
FC(F)(F)c1ccc(-c2ncn(CCCN3CCOCC3)c2-c2ccncc2)cc1 [SB-217780],0%,6%,6%,9%,0%,0%,10%,19%,0%,0%
Cl.c1ccc(Cn2cnc3cc(Nc4ncnc5ccccc45)ccc32)cc1 [GW272142],19%,0%,0%,28%,0%,0%,0%,7%,11%,0%
CCCNC(=O)Nc1ccc(Oc2ncnc3ccn(C)c23)cc1,25%,0%,10%,11%,0%,0%,32%,0%,0%,41%
Cc1nn2c(=O)cc(N3CCOCC3)nc2n1Cc1cccc(Cl)c1Cl [GSK2342769],19%,0%,0%,0%,0%,0%,0%,10%,8%,0%
